Reference: PubChem BioAssay (NCATS)
Results filed as inconclusive are left out. Where a call stands in place of a potency, no number is given. Values without a mark were called inactive. Calls of active or inactive are those of the source. Calls come from the whole dose curve; as a rule, active = well fitted activation curve with a large enough effect; inconclusive = small, poorly fitted or top-dose-only effect, or another doubt; inactive = no such curve, though single readings can be large or run the other way.

What follows are compounds tested against Rap guanine nucleotide exchange factor 3 (Homo sapiens) (UniProt O95398) (assay: Counterscreen qHTS for agonist of cAMP-regulated guanine nucleotide exchange factor 3 (EPAC1) (AID 1645889; note: nearly all actives have a fitted effect of over 40% in size)). Settings: EPAC1 Rap1B-BODIPY-GDP exchange, fluorescence; series mostly up to 154 µM.
Summary of the method: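 Rap1B–BODIPY-GDP (250 nM) with 50 uM GDP; compounds pin-transferred to 9.74 nM–152 uM final (activator) or from 7.32 nM upwards (inhibitor). Fluorescence Ex/Em 480/540 nm read at 5 and 30 min, then after adding cAMP or buffer, at room temperature.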
Work on CCc1nnc(NC(=O)c2ccc(-c3cccc(C(F)(F)F)c3)o2)s1 yielded an activation of 26.6% [at 30.8 µM]. CCc1ccc(NC(=O)COC(=O)CCC2CCCC2)cc1 was tested, and the Potency was “inactive”. With O=S(=O)(N/N=C/c1cccnc1)c1ccc(Cl)c(Cl)c1 the activation was 6.45% [at 30.8 µM]. With Cc1ccc(NC(=O)Cn2nnc(-c3nc(-c4ccncc4)no3)c2N)c(C)c1 the Potency was “inactive”. For Cn1cc([C@]2(O)C(=O)Nc3c(F)cccc32)c2ccccc21, the Potency was “inactive”. In the case of c1ccc(NN(Cc2cnccn2)c2ccccc2)cc1, the Potency is reported as “inactive”. Work on C=CCOc1ccc(C2N3CC4(CC)CN2CC(CC)(C3)C4=O)cc1 (stereo unspecified) yielded an activation of 36.6% [at 30.8 µM]. COc1ccc(C2c3ccsc3CCN2C(C)=O)cc1 (stereo unspecified) was tested, and the Potency was “inactive”. For O=S(=O)(NCC1(N2CCOCC2)CCCCC1)c1ccc(Cl)cc1C(F)(F)F, the Potency was “inactive”. For COC(=O)c1cc(Br)c(=O)n(CCc2ccc(F)cc2)c1, the Potency was “inactive”. COc1cc(NS(=O)(=O)c2cc3[nH]c(=O)c(=O)[nH]c3cc2C)cc(OC)c1OC gave an activation of 12.2% [at 30.8 µM]. With CSc1ccc(CC2C(=O)Nc3ccccc32)cc1 (stereo unspecified) the Potency was “inactive”. In the case of COc1c(O)cc2oc(-c3ccc(O)c(O)c3)cc(=O)c2c1O, the Potency is reported as “inactive”. With COc1cccc(-n2ccn(CC(=O)NCc3ccc(C)cc3)c(=O)c2=O)c1 the Potency was “inactive”. COc1cccc(-c2nc(SCC(=O)Nc3nc(-c4ccccc4)c(C)s3)[nH]c(=O)c2C#N)c1 was tested, and the Potency was “inactive”. With Cc1ccccc1N=C(c1ccccc1)C1C(=O)c2ccccc2C1=O the activation was 13.3% [at 30.8 µM].
